Test system: XIP peptide (Xip251-270)
Assay: compounds binding XIP fragment 251-270 – biochemical, small-molecule microarray, fluorescence 635/667 nm, 0.5 µg/mL protein, primary screen (AID 1183)
Settings: fluorescence 635 nm, higher = more signal
In the case of `Cc1ccc(S(=O)(=O)N[C@H]2COC(=O)CC=C[C@H](C)[C@@H](NS(=O)(=O)c3ccc(C)cc3)COC(=O)CC=C[C@@H]2C)cc1`, the composite z-score was -0.019. Work on `C[C@H](ON=C1[C@H]2CCn3c(=O)n(-c4ccccc4)c(=O)n3[C@H]2[C@H](O)[C@@H]2O[C@H]12)c1cn([C@H](CO)Cc2ccccc2)nn1` yielded a composite z-score of 0.238. Compound `CCOC(=O)[C@H](CC(C)C)NC(=O)CCC1CC(OC(=O)NCCc2ccc(F)cc2)CC2(CCCC(COC(=O)NCC(c3ccccc3)c3ccccc3)O2)O1` (some centres not stated) has a composite z-score of 0.836. For `C=CC[C@@H]1C=C[C@H](ON=C(C)CCC(=O)OC[C@H]2O[C@H](c3ccccc3)C=C[C@@H]2Oc2ccc(OC)cc2)[C@@H](CO)O1`, the composite z-score was 0.595. `COC(=O)[C@H]1[C@@H](O)[C@@]2(O)c3ccccc3O[C@@]2(c2ccccc2)[C@@H]1c1ccccc1` showed a composite z-score of -0.028. `C#CCCCON=C1C[C@@H](O)[C@@H](O)[C@@H]2[C@@H]3C(=O)N(C(C)(C)C)C(=O)[C@@H]3CC[C@H]12` gave a composite z-score of -0.385. In the case of `O=C1CCCC=C1C(O)CCCCBr` (configuration not stated), the composite z-score was -0.165. `COC(=O)[C@@H]1CC[C@H](C)[C@@H](c2ccc(C)cc2)N1C(=O)c1ccc(C=NOCC[C@@H]2C=C[C@H](OC(C)=O)[C@@H](COC(C)=O)O2)cc1` gave a composite z-score of 0.484. With `CCN1C(=O)[C@@H]2[C@H]3C(=CC[C@@H]2C1=O)C1(OCCCO1)[C@H]1O[C@H]1[C@H]3O` the composite z-score was 0.689. `COC(=O)CC=C[C@@H](C)[C@@H](C=NOC[C@@H](O)[C@H]1O[C@@H]2OC(C)(C)O[C@@H]2[C@H]1O)NS(=O)(=O)c1ccc(C)cc1` gave a composite z-score of -0.0003. Work on `C[C@@H](c1ccccc1)N1C(=O)[C@H]2[C@H]3[C@H](O)[C@H](O)CC(=NOCc4ccccc4)[C@H]3CC[C@H]2C1=O` yielded a composite z-score of 0.548. `O=C1OCCC=C1C(O)CCc1ccccc1` (configuration not stated) showed a composite z-score of 0.716. Compound `CCOC(=O)C1=NO[C@]2(C=C(Br)C3(OCCCO3)[C@H]3O[C@H]32)C1` has a composite z-score of 0.857. `COC(=O)C=CCCc1coc(C=CCNC(=O)OC)n1` showed a composite z-score of 0.868. For `CC(C)=CCCC(C)=CCON=C1C[C@@H](O)[C@@H](O)[C@@H]2[C@@H]3C(=O)N(Cc4ccccc4)C(=O)[C@@H]3CC[C@@H]12`, the composite z-score was 0.703. `CO[C@H](C1CCCCC1)[C@H](C)C=CCC(=O)OCCCc1ccccc1` showed a composite z-score of 0.628.

Test system: not listed separately
Assay: blood-stage malaria parasite viability loss – strain 3D7, DAPI fluorescence, 100 nL, primary screen (AID 1184);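 note: parasites grown inside human red blood cells in medium with human serum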
Settings: P. falciparum 3D7 growth, 3 d, higher = more signal
Compound `CCc1cc2c(nc1CC)CCN(CCC(C)=NO[C@H](C)c1cn([C@@H]3COC[C@H]3O)nn1)C2` has a z-score of 0.653. `CCO[C@H](c1cc(OC)cc([N+](=O)[O-])c1OC)[C@H](C)C=CCC(=O)OC` gave a z-score of -0.0866. `CC(CCN1CCCCc2nc(C)c(C)cc21)=NO[C@H](C)c1cn([C@H](CO)Cc2ccccc2)nn1` showed a z-score of -1.56. In the case of `CC(C)CCN1CCc2nc(COc3ccccc3)c3c(c2C1)CO[C@@H](C)C3`, the z-score was 0.329. Work on `CCOC(=O)NN=C1C[C@@H](O)[C@@H](O)[C@@H]2[C@@H]3C(=O)N([C@@H](C)c4ccccc4)C(=O)[C@@H]3CC[C@@H]12` yielded a z-score of 0.156. Work on `CC(=O)OC[C@H]1OC(ON=CC[C@@H]2C=C[C@H](OC(C)=O)[C@@H](COC(C)=O)O2)[C@H](OC(C)=O)[C@@H](OC(C)=O)[C@@H]1OC(C)=O` (some centres not stated) yielded a z-score of 0.728. For `Cc1ccc(S(=O)(=O)N[C@@H]2COC(=O)[C@@H](C)COC(=O)CC=C[C@H]2C)cc1`, the z-score was 0.393. `COc1cccc([C@H]2Oc3ccc(OC)cc3C(=NOC[C@@H](O)[C@H]3O[C@@H]4OC(C)(C)O[C@@H]4[C@H]3O)[C@@H]2O)c1` gave a z-score of 0.187. For `CC(C)(C)N1C(=O)[C@H]2[C@H]3[C@H](O)[C@H](O)CC(=O)[C@H]3CC[C@H]2C1=O`, the z-score was -1.08. In the case of `C[C@@H]1CC[C@H]2C(=O)O[C@@H](Cc3ccccc3)CN2[C@H]1c1ccc(Br)cc1`, the z-score was 0.209. `COC(=O)[C@H](C)NC(=O)CCC1CC(OC(=O)NCc2cccc3ccccc23)CC2(CCCC(COC(=O)NCC(c3ccccc3)c3ccccc3)O2)O1` (some centres not stated) showed a z-score of -1.87. Compound `CCC1=NOC(CCC2CC(OC(=O)NCc3cccc4c3OCO4)CC3(CCCC(COC(=O)NCCc4ccccc4OC)O3)O2)C1` (configuration not stated) has a z-score of -0.95. With `CC(C)=CCCC(C)=CCON=C1C[C@@H](O)[C@@H](O)[C@@H]2[C@@H]3C(=O)N(C[C@@H]4CCCO4)C(=O)[C@@H]3CC[C@H]12` the z-score was -0.0721. In the case of `CC(CCN1CCc2nc(-c3ccccc3)c(-c3ccccc3)cc2C1)=NOC[C@@H](O)COCc1ccco1`, the z-score was 0.329. In the case of `COC(=O)[C@@H]1CC[C@H](C)[C@@H](c2ccc(C)cc2)N1C(=O)c1ccc(C=NOC[C@@H](C)[C@H](OCc2ccccc2)C(C)C)cc1`, the z-score was -1.87. `COc1ccc(O[C@H]2C=C[C@@H](c3ccccc3)O[C@@H]2COC(=O)CCC(C)=NOC[C@@H](O)[C@H]2O[C@@H]3OC(C)(C)O[C@@H]3[C@H]2O)cc1` showed a z-score of 0.651. For `COc1ccc(COC(=O)NN=C2C[C@@H](O)[C@@H](O)[C@@H]3[C@@H]4C(=O)N(c5cccc(Oc6ccccc6)c5)C(=O)[C@@H]4CC[C@@H]23)cc1`, the z-score was -0.374. `C#CCCCON=C1C[C@@H](O)[C@@H](O)[C@@H]2[C@@H]3C(=O)N(C(C)(C)C)C(=O)[C@@H]3CC[C@@H]12` showed a z-score of -0.315. Work on `C#CCCCON=C1[C@H]2CCn3c(=O)n(-c4ccccc4)c(=O)n3[C@H]2[C@H](O)[C@@H]2O[C@H]12` yielded a z-score of -1.19. For `CCOC(=O)C1=NO[C@@]2(C=C(Br)C3(OCCCO3)[C@H]3O[C@H]32)C1`, the z-score was 0.522. With `Cc1ccc(S(=O)(=O)N[C@H]2COC(=O)CC=C[C@H](C)[C@@H](NS(=O)(=O)c3ccc(C)cc3)COC(=O)CC=C[C@@H]2C)cc1` the z-score was -0.304. `C[C@H](ON=C1[C@H]2CCn3c(=O)n(-c4ccccc4)c(=O)n3[C@H]2[C@H](O)[C@@H]2O[C@H]12)c1cn([C@H](CO)Cc2ccccc2)nn1` gave a z-score of 0.0242. Compound `CCOC(=O)[C@H](CC(C)C)NC(=O)CCC1CC(OC(=O)NCCc2ccc(F)cc2)CC2(CCCC(COC(=O)NCC(c3ccccc3)c3ccccc3)O2)O1` (some centres not stated) has a z-score of -1.02. For `C=CC[C@@H]1C=C[C@H](ON=C(C)CCC(=O)OC[C@H]2O[C@H](c3ccccc3)C=C[C@@H]2Oc2ccc(OC)cc2)[C@@H](CO)O1`, the z-score was 0.298. In the case of `COC(=O)[C@H]1[C@@H](O)[C@@]2(O)c3ccccc3O[C@@]2(c2ccccc2)[C@@H]1c1ccccc1`, the z-score was -1.87. Compound `C#CCCCON=C1C[C@@H](O)[C@@H](O)[C@@H]2[C@@H]3C(=O)N(C(C)(C)C)C(=O)[C@@H]3CC[C@H]12` has a z-score of -0.381. In the case of `O=C1CCCC=C1C(O)CCCCBr` (configuration not stated), the z-score was -1.76. Work on `COC(=O)[C@@H]1CC[C@H](C)[C@@H](c2ccc(C)cc2)N1C(=O)c1ccc(C=NOCC[C@@H]2C=C[C@H](OC(C)=O)[C@@H](COC(C)=O)O2)cc1` yielded a z-score of -0.316. For `CCN1C(=O)[C@@H]2[C@H]3C(=CC[C@@H]2C1=O)C1(OCCCO1)[C@H]1O[C@H]1[C@H]3O`, the z-score was -1.63. `COC(=O)CC=C[C@@H](C)[C@@H](C=NOC[C@@H](O)[C@H]1O[C@@H]2OC(C)(C)O[C@@H]2[C@H]1O)NS(=O)(=O)c1ccc(C)cc1` gave a z-score of 1.4. Compound `C[C@@H](c1ccccc1)N1C(=O)[C@H]2[C@H]3[C@H](O)[C@H](O)CC(=NOCc4ccccc4)[C@H]3CC[C@H]2C1=O` has a z-score of 0.754. `O=C1OCCC=C1C(O)CCc1ccccc1` (configuration not stated) showed a z-score of -0.542. In the case of `CCOC(=O)C1=NO[C@]2(C=C(Br)C3(OCCCO3)[C@H]3O[C@H]32)C1`, the z-score was 0.99. Compound `COC(=O)C=CCCc1coc(C=CCNC(=O)OC)n1` has a z-score of -0.92. `CC(C)=CCCC(C)=CCON=C1C[C@@H](O)[C@@H](O)[C@@H]2[C@@H]3C(=O)N(Cc4ccccc4)C(=O)[C@@H]3CC[C@@H]12` gave a z-score of 0.83. `CO[C@H](C1CCCCC1)[C@H](C)C=CCC(=O)OCCCc1ccccc1` gave a z-score of -0.45.

— PubChem BioAssay
